Platelet DG rel: modulates dense granule release in human platelets; human platelet-rich plasma, SFLLRN dense granule ATP release, luminescence; inhibition, %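 (compounds screened at 7.5 µM in platelet-rich plasma)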; hit rate 0.22% among 300,000;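 active = mean replicate score, as percent of positive control, at or above 50; inconclusive = mean below 50 but at least one replicate at or above 50; inactive = mean and every replicate below 50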
CR mimetic SO: yeast age-related superoxide inhibition as caloric restriction mimetic; superoxide response (% of plate mean), % at 10 µM; hit rate 0.18% among 330,000; S. cerevisiae aged cells, superoxide DHE fluorescence; stronger effect = lower value; AID 2690;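 active = superoxide response under a set limit, about three screen SD below normal, cut at about 65% in these data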;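 also: yeast aged for seven days with compound at 30 °C before DHE staining; 100% = average MFI of all compound-treated wells on the plate with controls excluded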
SKKanGAS inh: blocks kanamycin growth of S. pyogenes SKKanGAS strain | hit rate 1.3% among 300,000 | BacTiter-Glo, 6 h | AID 1662 | inhibition, % at 7.5 µM;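 active = mean replicate score, as percent of positive control median, at least 50; inconclusive = mean below 50 but one replicate at or above 50; inactive = mean and every replicate below 50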;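 also: strain carries kanamycin resistance gene driven by streptokinase promoter and grows in 40 µg/ml kanamycin; loss of luminescence reflects streptokinase promoter inhibition or plain growth inhibition; 0% = median of DMSO wells and 100% = positive control at its reference dose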
Calb FLC: C. albicans growth modulation with fluconazole; C. albicans CaCi-2 (fluconazole-resistant clinical isolate) + fluconazole, Alamar Blue growth, 48 h; hit rate 0.57% among 300,000; growth inhibition, % (concentration not given with the values);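 active = growth inhibition above about 58% in most replicates, limit read from the data, passing the limit was not always enough; inconclusive = exactly half the replicates above a set limit; inactive = most replicates below a set limit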;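 also: all wells also contain fluconazole at 8 µg/ml as a sub-toxic cotreatment; 0% = median of DMSO wells and 100% = median of geldanamycin control wells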
PolyA inh: blocks polyadenylation in yeast reporter cells | activity score, % at 12 µM | AID 1875 | hit rate 0.02% among 300,000 | S. cerevisiae SKY197-pL101 polyadenylation reporter, beta-gal luminescence; efflux-impaired pdr1/pdr3 knockout yeast; score 100 = 6 SD above DMSO;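 active = lowest replicate activity score at least 50, where 100 means six control SD above control mean; inconclusive = lowest score under 50 but half or more replicates reach 50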;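 also: yeast exposed to compound for 9 h at 30 °C; higher score means more reporter readthrough which indicates perturbed polyadenylation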
Active calls of the source: *; i = inactive; ? = inconclusive; . = no result shown. Most compounds without a hit are left out; they make up all but 2% or so of the library.

SMILES | Platelet DG rel | CR mimetic SO | SKKanGAS inh | Calb FLC | PolyA inh
N#C/C(=N\Nc1cccc([N+](=O)[O-])c1)C(=O)c1ccc(Br)cc1 | 2 | 98 | 30 | 97* | -24
Cc1ccccc1C1=NC(C(F)(F)F)(C(F)(F)F)c2c(n(C)c(=O)n(C)c2=O)N1 | 4 | 94 | 0 | 0 | -5
Cc1ccc(NC(=O)CN2C(=O)S/C(=C/c3ccc(-c4cc(C(=O)O)ccc4C)o3)C2=O)cc1C | -4 | 100 | 85* | 18 | -9
O=C(CNC(=O)c1ccc(Br)o1)NNC(=O)COc1ccccc1Cl | . | 92 | . | . | .
O=C(Nc1ccccc1)c1ccccc1CCc1ccccc1 | 0 | 89 | 0 | -4 | -8
COc1ccc(CN(C)C(=O)c2ccccc2Sc2ccccc2C#N)c(OC)c1 | -6 | 104 | 4 | -1 | 2
Cc1ccc(Nc2nc(N)c3ccccc3n2)cc1Cl | 52* | 104 | 9 | 69 | 10
Cc1nc2ccccc2nc(C)c1=NOCc1ccccc1Cl | 7 | 111 | 0 | -12 | -28
COc1ccccc1CNC(=O)c1nccnc1CO | 0 | 102 | -7 | 0 | 4
O=C(/C=C/Nc1ccc(F)c(Cl)c1)c1ccccc1 | 2 | 93 | 2 | -37 | 4
COc1ccccc1NC(=O)Nc1ccc2c(c1)nc(C)n2C | . | 99 | . | -16 | .
Cc1nc2ccccc2n1/N=C/c1ccc([N+](=O)[O-])s1 | -13 | 107 | 92* | 25 | -67
CC(=O)OCC1=C(C(=O)O)N2C(=O)C(NC(=O)c3ccc(COc4ccc(Cl)cc4)o3)C2SC1 (stereo unspecified) | 1 | 100 | 7 | 1 | 17
CCCn1c(N)cc(=O)n(C)c1=O | 1 | 113 | -4 | 3 | -4
COc1ccc2c(c1OC)C(=O)N(c1ccc(OCc3ccccc3)cc1)C2=O | -7 | 106 | -1 | 14 | 16
COc1cccc(-n2nnnc2SCC(=O)NCCc2ccccc2)c1 | -52 | 89 | -2 | 13 | -1
CC(C)Cc1csc(NC(=O)c2ccc(Cl)cc2)c1C(=O)O | 2 | 93 | 74* | 10 | -15
O=[N+]([O-])c1ccc(/C=N/n2c(CO)nc3ccccc32)s1 | 3 | 110 | 12 | 25 | -8
O=C(COc1ccccc1)NNC(=S)NC(=O)c1ccc(Cl)cc1Cl | 0 | 197 | 77* | 105* | -29
CCCCNc1c(-c2ccc(OC)c(SC3CCCCC3)c2)nc2cc(C)ccn12 | 8 | 99 | 72* | 1 | -5
CCCCN(CCO)CCCC | . | 114 | . | . | .
COC(=O)c1cn(CC(=O)NC2CCCCC2)c2ccccc12 | 6 | 166 | 6 | 100* | -2
CCOc1ccc(-c2nnc3ccc(SCC(=O)N4CCCCC4)nn23)cc1 | 13 | 96 | 3 | -3 | 27
Cc1cc(SCC(=O)N/N=C/c2ccc(O)cc2O)c(C)cc1Br | 0 | 96 | 79* | 101* | -8
CCCc1ccc(OCC(=O)NNC(=O)c2cccnc2)cc1 | -5 | 101 | -3 | -12 | -5
SMILES | Platelet DG rel | CR mimetic SO | SKKanGAS inh | Calb FLC | PolyA inh
O=C1c2[nH]nc(-c3ccccc3O)c2C(c2cccc(Cl)c2)N1Cc1ccco1 (stereo unspecified) | 9 | 101 | 50* | -7 | 12
CCOc1ncccc1C(=O)N1CCN(S(=O)(=O)c2ccccc2)CC1 | 4 | 87 | -3 | -8 | 0
O=C(Nc1nnc(-c2ccco2)o1)c1cccc(Cl)c1 | -1 | 131 | 88* | 87* | -19
CC(O)CO (stereo unspecified) | . | 82 | . | . | .
O=C(c1cc(F)c(F)cc1Cl)N1CCN(c2ncccn2)CC1 | -4 | 108 | 6 | -4 | -2
Cc1cc(Cl)n2nc(C)c(-c3ccc(Cl)cc3)c2n1 | . | 103 | . | 113* | .
O=C(CNC(=S)N(Cc1ccccc1)Cc1cccnc1)N1CCOCC1 | -3 | 116 | -3 | 6 | 23
CNC(=S)Nc1ccc(-c2nc3ccc(C)cc3s2)cc1 | 3 | 115 | -16 | 41 | -16
O=[N+]([O-])c1cccnc1S(=O)(=O)c1ccccc1 | -4 | 105 | 4 | 92* | -18
Cc1c(C(=O)NNC(=O)c2ccccc2O)oc2ccc(Br)cc12 | -10 | 120 | 108* | . | -3
COc1ccc(-c2cc(C(F)(F)F)c3c(n2)sc2c(O)cc(=O)[nH]c23)c(OC)c1 | -11 | 115 | 55* | 0 | 2
CCOC(=O)c1sc(NC(=O)C2CC(=O)N(c3ccc4c(c3)OCCO4)C2)nc1C (stereo unspecified) | . | 100 | . | . | .
COc1ccc(C2(c3ccc(OC)cc3)NC(=O)N(CC(=O)Nc3cc(C)ccc3OC)C2=O)cc1 | -3 | 84 | 11 | -9 | 5
CS(=O)(=O)NCCC1=CCCCC1 | 1 | 100 | 1 | 2 | 5
CN1CC(c2ccc(Cl)c(Cl)c2)[C@@]2(COc3ccccc3C2=O)[C@@]12C(=O)Nc1ccccc12 (stereo partly specified) | -1 | 99 | 79* | -10 | -11
COc1cc(/C=C2\SC(=S)N(NC(=O)c3cccnc3)C2=O)ccc1O | 2 | 74 | 6 | -9 | 86*
COc1ccccc1N1CCN(Cc2nc(N)nc(Nc3ccc(C)c(Cl)c3)n2)CC1 | 2 | 116 | 76* | 60 | 22
CCN(CC)c1ccc(/C=N/NC(=O)c2ccoc2C)c(O)c1 | 117* | 82 | 30 | -2 | 21
Cc1ccc(SCc2cc(=O)n3ccsc3n2)c(C)c1 | 7 | 103 | -1 | -7 | -28
Cc1nn(-c2ccccc2)c(Cl)c1/C=N/NC(=O)c1ccc(NS(=O)(=O)c2cccs2)cc1 | 5 | 102 | 72* | 7 | -12
Nc1ncnc(Nc2ccccc2)n1 | -4 | 91 | -1 | -2 | 12
O=C(NC(=S)NNC(=O)c1ccccc1O)c1ccccc1 | -10 | 79 | 93* | 21 | -4
O=C1CC2(CCCC2)C(=O)N1CN1CCN(S(=O)(=O)c2ccc(Cl)c(Cl)c2)CC1 | . | 87 | . | . | .
COc1ccc(C2C(C(=O)c3ccccc3)=C(C)Nc3nc4ccccc4n32)c(OC)c1 (stereo unspecified) | 8 | 107 | 89* | 8 | 1
CCc1ccc(C(=O)NNc2ccc(F)cc2F)cc1 | 2 | 71 | -8 | 93* | 8
Oc1ccc(Br)cc1CNc1cccc2cccnc12 | 10 | 96 | 55* | -4 | 0
OCC1OC(n2cnc3c(NC4CCCC4)ncnc32)C(O)C1O (stereo unspecified) | 82* | 105 | -1 | . | 0

High-throughput results deposited in PubChem BioAssay by several laboratories.
